Screening data as filed in PubChem.
Compounds with a hit are over-represented: about 5.7% of the library has one in this group of screens.
DAX1 inh-1: DAX1 (NR0B1) inhibitors on StAR promoter, primary screen, cell-based, luminescence, SF-1 (NR5A1), full-length DAX-1; HEK293T StAR-luciferase reporter, SF-1/DAX-1 repression relief; AID 652010, 2013; 370,000 compounds, 1.1% hits; inhibition, % at 6.8 µM;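 active = inhibition above the mean over all tested compounds plus 3 SD, cut at about 3.6% in these data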;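 note: 0% = DAX-1 cells with DMSO and 100% = cells lacking DAX-1 with DMSO; higher inhibition means more luminescence from relief of DAX-1 repression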
DAX1 inh-2: DAX1 (NR0B1) inhibitors, primary screen, cell-based, HEK293, Gal4-DAX1, luciferase luminescence; HEK293 Gal4-DAX1 luciferase reporter; inhibition, % at 6.75 µM; 340,000 compounds, 0.99% hits;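 active = inhibition above the mean over all tested compounds plus 3 SD, cut at about 4.2% in these data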;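 note: 0% = DAX1-transfected cells with DMSO and 100% = empty-vector control cells with DMSO; inhibition shows as a rise in luminescence from relieved DAX1 repression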
Target sequence (P51843 207-470 limits assumed): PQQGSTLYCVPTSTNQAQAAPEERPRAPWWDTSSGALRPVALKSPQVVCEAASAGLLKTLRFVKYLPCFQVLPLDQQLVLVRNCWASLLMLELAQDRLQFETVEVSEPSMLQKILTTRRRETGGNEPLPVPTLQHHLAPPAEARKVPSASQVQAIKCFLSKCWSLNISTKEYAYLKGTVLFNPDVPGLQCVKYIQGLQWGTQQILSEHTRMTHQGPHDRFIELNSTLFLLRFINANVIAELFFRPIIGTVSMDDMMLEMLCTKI
hcDAF-12 act: H. contortus DAF-12 nuclear receptor activators, primary screen, cell-based, luminescence, HEK293, lit1-tk-luc reporter; activation, % at 6.8 µM; AID 652067, 2013; HEK293 hcDAF-12 lit1-tk-luc reporter; 0% DMSO, 100% Δ7-dafachronic acid; 370,000 compounds, 1.4% hits;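 active = activation above the mean of all tested compounds plus 3 SD, cut at about 5.5% in these data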;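 note: 100% = response to 3 µM Δ7-dafachronic acid high control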
ssDAF12 agonist: S. stercoralis DAF-12 nuclear receptor activators, primary screen, cell-based, luminescence, HEK293, GRIP1 co-expression, lit1-tk-luc; 370,000 compounds, 1% hits; AID 652126, 2013; activation, % at 6.8 µM; HEK293 ssDAF-12/GRIP1 lit1-tk-luc reporter; % of 3 µM dafachronic acid response;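 active = activation above the mean over all tested compounds plus 3 SD, cut at about 0.9% in these data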;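 note: 0% = DMSO-only wells and 100% = 3 µM delta7-dafachronic acid wells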
AHR activator: AHR activators, primary screen, cell-based, luminescence, luciferase reporter, human; activation, % at 5 µM; AHR-responsive luciferase reporter cells; 320,000 compounds, 2.5% hits; in the data active = activation above about 47%;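 note: 0% = vehicle wells and 100% = reference agonist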
hgDAF12 agonist: H. glycines DAF-12 receptor agonists, primary screen, cell-based, luminescence, HEK293, GAL4 fusion, UAS-luciferase; Nuclear hormone receptor DAF-12 (Heterodera glycines), GAL4 fusion; HEK293 GAL4-hgDAF12 UAS-luciferase reporter, agonist luminescence; normalized to butyrate control; activation, % at 6.8 µM; 370,000 compounds, 1.8% hits; AID 687014, 2013;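 active = activation above a cutoff set at the mean of all screened compounds plus 3 SD, cut at about 10% in these data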;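 note: 0% = DMSO wells and 100% = sodium butyrate wells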
AHR act confirm: AHR activators, confirmation, cell-based, luminescence, luciferase reporter, human. shares compounds with AHR activator. human cells, AHR-responsive luciferase reporter. activation, % at 9 µM. 2,300 compounds, 87% hits; in the data active = activation above about 49%;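 note: HepG2 hepatoma cells carrying a DRE-driven firefly luciferase reporter; 0% = vehicle wells and 100% = reference agonist wells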
PXR counter: human PXR activators, counter-screen for AHR activator project, cell-based, luciferase luminescence; shares compounds with AHR activator; cell-based PXR reporter; activation, % at 11.6 µM; 2,300 compounds, 88% hits; AID 434939, 2010; in the data active = activation above about 11%;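 note: human hepatoma DPX-2 cells expressing full-length human PXR; 0% = DMSO and 100% = reference agonist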
LXR ag: LXR agonists, Gal4 luciferase reporter, confirmation, counter-screen for hcDAF-12 agonist project, cell-based, luminescence, HEK293, H. contortus campaign. 3,400 tested, under 10 active. shares compounds with hcDAF-12 act. AID 743027, 2013. activation, % at 6.8 µM. HEK293 Gal4-LXR tk-luc reporter, 24 h; normalized: DMSO 0%, positive control 100%;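 active = mean percent activation of the reporter above a cutoff set as the average over tested compounds plus their standard deviation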
hcDAF12 ag: H. contortus DAF-12 receptor agonists, confirmation, cell-based, luminescence, HEK293, lit1-tk-luc, triplicate; 3,400 compounds, 61% hits; HEK293 hcDAF-12 lit1-tk-luc reporter; % of Δ7-dafachronic acid response; shares compounds with hcDAF-12 act; activation, % at 6.8 µM;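 active = mean activation across triplicate tests above the threshold derived from the earlier primary screen, cut at about 5.5% in these data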;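 note: 0% = DMSO only wells and 100% = 3 µM Δ7-dafachronic acid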
* marks the source's active call; other numbers are inactive results; . = not tested or not shown; ! = a repeat was not active.

SMILES	DAX1 inh-1	DAX1 inh-2	hcDAF-12 act	ssDAF12 agonist	AHR activator	hgDAF12 agonist	AHR act confirm	PXR counter	LXR ag	hcDAF12 ag
Cc1ccc(NC(=O)N2CCCc3ccccc32)cc1	3	1	2	-1	5	3	.	.	.	.
CS(=O)(=O)c1ccc(Nc2nc(C(N)COCc3ccccc3)cs2)cc1 (centres undefined)	-1	.	0	-1	.	-2	.	.	.	.
COc1ccc(Cl)cc1C(=O)Nc1ccc2c(c1)OCO2	3	1	7.3*	1.5*	92*	8	105*	81*	1	10*
CCCC#Cc1ccc2c(c1)COc1c3ccccc3nn1-2	4.1*	5.5*	11*	2.6*	109*	17*	63*	-2	2	12*
Fc1ccccc1-c1nc(-c2ccccc2)no1	4	1	10*	1.9*	93*	10	126*	13*	2	18*
O=C(c1ccc(-c2nc3ccccc3s2)s1)N1CCOCC1	2	.	0	-2	-10	-4	.	.	.	.
COc1ccccc1C(=O)Nc1ccc2c(c1)OCO2	3	2	8.0*	1.6*	146*	9	147*	53*	1	10*
Cc1c(-c2ccccn2)c(=O)[nH]n1-c1ccc(F)cc1	4.2*	2	15*	1.8*	91*	26*	77*	11*	2	15*
O=C(CSc1ccc(Cl)cc1)NC(=O)NC1CCCC1	0	2	-1	-1	.	0	.	.	.	.
COc1ccc(-c2nnc(NC(=O)C3CCCO3)s2)cc1 (centres undefined)	2	1	3	0	21	10	.	.	.	.
NNc1nc2c(-c3ccc(Cl)cc3)nnn2c2ccccc12	2	5.8*	8.1*	0	97*	10	117*	16*	1	14*
CCN(CC)c1ccc(/C=N/N(c2ccccc2)c2ccccc2)c(O)c1	0	0	12*	1.1*	94*	6	90*	97*	0	5
Cn1c(SCc2nc(-c3ccc(Cl)cc3)no2)nnc1-c1cccs1	0	0	-1	-1	-1	-1	.	.	.	.
CCn1c(SCC(=O)NCCc2ccccc2)nc2c([nH]c3ccccc32)c1=O	1	0	7.2*	0	109*	4	86*	168*	0	6.7*
c1ccc2[nH]c(-c3ccnc4ccccc34)nc2c1	1	-1	6.7*!	-1	90*	6	156*	26*	0	7.9*
